Our source for the Inhibition values is ChEMBL document CHEMBL1157539, “Thousands of chemical starting points for antimalarial lead identification” (Nature, 2010).

This test has as its system HepG2. The test is described as follows: GSK_TCMDC: Percent inhibition of human HepG2 cell line. Test compounds present at 10uM. The class given is functional.
Turning to `CCOC(=O)CC[C@@H](NC(=O)c1ccc(NCc2ccc3ccc4nc(C)[nH]c(=O)c4c3c2)cc1F)C(=O)N[C@@H](Cc1c[nH]c2ccccc12)C(=O)OCC`, the Inhibition was 45%.
As for `CCc1sc(N2CCN(C)CC2)nc1C(=O)NCCc1ccc(Cl)c(Cl)c1.O=C(O)C(F)(F)F`, the figure is 5%; as for `O=C(Nc1cccc(-c2ccc(-c3nc4cc(F)ccc4[nH]3)cc2)c1)c1ccncc1`, 52%; as for `O=C(CSc1nn(-c2ccccc2)c(=S)s1)c1c[nH]c2ccccc12`, 0%.
The figure for `NC(=O)c1ccccc1OCC(=O)Nc1cccc(-c2ccc(-c3nc4ccccc4[nH]3)cc2)c1` is 66%; for `CN1CCCC(CN2CCN(Cc3ccc(-c4cccc(-c5nc6ccccc6[nH]5)c4)cc3)CC2)C1.O=C(O)C(F)(F)F` (stereo not given) it is 57%.
The molecule `Cc1[nH]c2c(C)cccc2c1C1CCN(CCC2CCN(C(=O)/C=C/c3ccc(Cl)c(Cl)c3)CC2)CC1` yielded an Inhibition of 67%.
For `COc1ccc(NC(=O)CCNc2cc(C)nc(NCCOc3ccccc3)n2)cc1.O=C(O)C(F)(F)F`, the Inhibition was found to be 0%.
The figure for `C[C@@H](Nc1nc(NCc2ccccc2)c2sccc2n1)c1ccccc1` is 31%; for `COc1cc2ncnc(Nc3ccc(OCc4ccccc4)c(I)c3)c2cc1OC.Cl` it is 11%.
Regarding `Cc1cc(Cl)c(Cl)cc1NC(=O)Nc1cccc(C(F)(F)F)c1`, the Inhibition is recorded as 1%.
`Cc1sc2ccc(Cl)cc2c1S(=O)(=O)Nc1ccc2nccc(N3CC(C)NC(C)C3)c2c1.Cl` (stereo not given) yielded an Inhibition of 17%.
The figure for `Nc1c2c(nc3ccc(C(=O)Nc4ccc(Br)cc4)cc13)CCCC2` is 40%; for `COc1ccc2nccc([C@H](O)CN3CCC(NCc4cc(C)c5c(c4)OCCO5)CC3)c2n1.Cl` it is 12%.
Turning to `COc1cccc(C(=O)N2CCN(Cc3cccc(NC(=O)c4cccs4)c3)CC2)c1.O=C(O)C(F)(F)F`, the Inhibition was 6%.
As for `Fc1cccc(-c2ccc3c(c2)CC(NCc2c[nH]c4cnccc24)C3)c1` (stereo not given), the figure is 24%; as for `COc1ccc(Nc2ccnc3cc(Cl)ccc23)cc1OC`, 36%; as for `CCCCn1c(Sc2ccc(C#N)c([N+](=O)[O-])c2)nnc1-c1cc(OC)cc(OC)c1`, 7%.
As for `COc1cc2nc(N3CCC(CNC(=O)c4cccc5cc[nH]c45)CC3)nc(N)c2cc1OC`, the figure is 33%.
`Cc1nc(N)nc(N)c1OCCCCCCOc1ccccc1.Cl`: the Inhibition was 59%.
The figure for `CN(C)CCOc1ccc(N2CCN(CCCCNC(=O)c3ccc(NC(=O)c4ccc(Cl)cc4)cc3)CC2)cc1` is 13%; for `COc1ccc(C=C2SC(=N)N(c3ccccc3OC)C2=O)cc1` it is 47%.
`NC(=O)c1ccsc1NC(=O)CNC(c1ccccc1)c1ccccc1` returned an Inhibition of 8%.
The figure for `COc1cc2c(cc1C=CC(=O)N1CCN(Cc3nc(O)c4c(C)c(C)sc4n3)CC1)OC(C)C2` (stereo not given) is 0%; for `O=C(Nc1ccccc1F)NC1CCN(c2ccnc(Nc3ccc(F)cc3)n2)C1` (stereo not given) it is 0%; for `COc1cc2c(cc1N1CCN(C)CC1)N(C(=O)Nc1ccc(-c3ccncc3)c(Cl)c1Cl)CC2` it is 10%.
In the case of `Cc1ccccc1C1CCN(C2CCC(NC(=O)c3ccc4c(c3)-c3nocc3C(C)O4)CC2)CC1` (stereo not given), the Inhibition stood at 68%.
As for `COc1ccc(-c2cccc(NC(=O)c3ccc(Cl)cc3)c2)cc1CN(C)CCN(C)C.O=C(O)C(F)(F)F`, the figure is 37%; as for `Cc1[nH]c(C)c(-c2ccc(OCc3ccc(F)cc3)cc2)c(=O)c1Cl`, 0%; as for `O=C(NCC1CCC(C(=O)O)CC1)c1ccc(/C=C/C(=O)N2CCc3ccccc3C2c2ccc3c(c2)OCO3)cc1` (stereo not given), 66%.
Regarding `CCNc1cc(C(=O)N[C@@H](Cc2ccccc2)[C@H](O)CNCCc2cc(OC)cc(OC)c2)cc(N2CCCCS2(=O)=O)c1.Cl`, the Inhibition is 3%.
As to `CN(C(=O)/C=C/c1cc(C(F)(F)F)ccc1F)C1CCN(CCCCCNC(=O)/C=C/c2ccc(Cl)c(Cl)c2)C1` (stereo not given), the Inhibition came to 16%.
The molecule `CC(C)[C@H](NC(=O)c1ccc(O)c(-c2ccc(Cl)c(Cl)c2)c1)C(=O)NCCN1CCCC1` returned an Inhibition of 4%.
Regarding `CCCCOc1ccc(/C=C/c2ccc(-c3c(C)[nH]c(C)c(Cl)c3=O)s2)cc1`, the Inhibition came out at 0%.
Consider `CN(C)c1ccc2c(c1)Sc1cc(N(C)C)ccc1N2C(=O)CCCC(=O)[O-].[Na+]`, for which the Inhibition amounted to 0%.
As for `CC(=NNC(=N)N)c1ccc2c(ccc3ccccc32)c1.Cl`, the figure is 47%.
The molecule `Cc1cc(N2CCCN(C)CC2)nc(Nc2ccc(Br)cc2)n1` gave an Inhibition of 8%.
The figure for `COc1ccc(-c2csc(NC(=O)CCC(=O)O)n2)cc1OC` is 63%; for `CC1(C)C=C(c2ccncc2)c2cc(Cl)ccc2O1.Cl` it is 0%.
As for `O=C(O)C(F)(F)F.O=S(=O)(NCCN1CCCC1)c1ccc(-c2cccc(CNCc3ccc(F)cc3)c2)s1`, the figure is 48%.
